Measured values published in PubChem BioAssay AID1159580 (chemical genetic matrix, 2015).
Hit rate of the full screen: of about 5,500 compounds, about 2,000 (36%) were called active. Not shown: some 18% with an inconclusive outcome. Some of the results follow. Values without a mark were called inactive. No stated cut-off is given here; in the data, active means normalized growth mostly below about 0.91 (no sharp cut-off); inconclusive means no clear call, values can overlap the other calls; inactive means mostly above about 0.92.

Assay: chemical genetic growth profiling, strain panel (AID 1159580);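 further: tested at 20 µM; growth read once vehicle control cultures reached saturation at 30 °C; 1 = growth at the plate median or of vehicle wells; lower values mean less growth of the strain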
Details: growth OD

Q: For `O=C(Oc1cc(O)cc2c1C[C@@H](OC(=O)c1cc(O)c(O)c(O)c1)[C@@H](c1cc(O)c(O)c(O)c1)O2)c1cc(O)c(O)c(O)c1`, which normalized growth (S. cerevisiae deletion strains, locus YJL187C, strain SWE1, active compounds read low) is on record?
A: Its normalized growth is 1.02.

Q: What about the normalized growth (S. cerevisiae deletion strains, locus YJR043C, strain POL32, active compounds read low) of the same molecule?
A: Its normalized growth is 0.13 (active).

Q: What about the normalized growth (S. cerevisiae deletion strains, locus YJR066W, strain TOR1, active compounds read low) of the same molecule?
A: Its normalized growth is 0.949.

Q: And the normalized growth (S. cerevisiae deletion strains, locus YKL009W, strain mrt4, active compounds read low)?
A: Its normalized growth is 1.02.

Q: And the normalized growth (S. cerevisiae deletion strains, locus YKL068W, active compounds read low)?
A: The normalized growth was 0.985.

Q: What about the normalized growth (S. cerevisiae deletion strains, locus YKL085W, strain MDH1 (second series), active compounds read low) of the same molecule?
A: The normalized growth was 1.03.

Q: And the normalized growth (S. cerevisiae deletion strains, locus YKL085W, strain MDH1, active compounds read low)?
A: Its normalized growth is 1.03.

Q: And the normalized growth (S. cerevisiae deletion strains, locus YKL160W, strain elf1, active compounds read low)?
A: Its normalized growth is 1.01.

Q: And the normalized growth (S. cerevisiae deletion strains, locus YKR001C, strain vps1, active compounds read low)?
A: The normalized growth was 0.599 (active).

Q: What about the normalized growth (S. cerevisiae deletion strains, locus YKR026C, strain gcn3, active compounds read low) of the same molecule?
A: Its normalized growth is 0.984.

Q: What about the normalized growth (S. cerevisiae deletion strains, locus YKR091W, strain srl3, active compounds read low) of the same molecule?
A: Its normalized growth is 1.01.

Q: And the normalized growth (S. cerevisiae deletion strains, locus YLL001W, strain dnm1, active compounds read low)?
A: Its normalized growth is 1.01.

Q: What about the normalized growth (S. cerevisiae deletion strains, locus YLL026W, active compounds read low) of the same molecule?
A: Its normalized growth is 1.01.

Q: What about the normalized growth (S. cerevisiae deletion strains, locus YLL041C, strain sdh2, active compounds read low) of the same molecule?
A: The normalized growth was 1.01.

Q: What about the normalized growth (S. cerevisiae deletion strains, locus YLR027C, strain aat2, active compounds read low) of the same molecule?
A: Its normalized growth is 0.996.

Q: And the normalized growth (S. cerevisiae deletion strains, locus YLR039C, strain RIC1, active compounds read low)?
A: Its normalized growth is 0.233 (active).

Q: What about the normalized growth (S. cerevisiae deletion strains, locus YLR058C, strain SHM2, active compounds read low) of the same molecule?
A: Its normalized growth is 0.141 (active).

Q: And the normalized growth (S. cerevisiae deletion strains, locus YLR102C, strain apc9, active compounds read low)?
A: The normalized growth was 0.948.

Q: What about the normalized growth (S. cerevisiae deletion strains, locus YLR113W, strain HOG1, active compounds read low) of the same molecule?
A: Its normalized growth is 1.06.

Q: And the normalized growth (S. cerevisiae deletion strains, locus YLR221C, strain rsa3, active compounds read low)?
A: The normalized growth was 1.03.

Q: And the normalized growth (S. cerevisiae deletion strains, locus YLR258W, strain gsy2, active compounds read low)?
A: The normalized growth was 1.01.

Q: And the normalized growth (S. cerevisiae deletion strains, locus YLR262C, strain YPT6 (second series), active compounds read low)?
A: The normalized growth was 1.01.

Q: What about the normalized growth (S. cerevisiae deletion strains, locus YLR268W, strain sec22, active compounds read low) of the same molecule?
A: The normalized growth was 0.414 (active).

Q: And the normalized growth (S. cerevisiae deletion strains, locus YLR320W, strain mms22, active compounds read low)?
A: Its normalized growth is 1.04.

Q: What about the normalized growth (S. cerevisiae deletion strains, locus YLR330W, strain CHS5, active compounds read low) of the same molecule?
A: Its normalized growth is 0.613 (active).

Q: And the normalized growth (S. cerevisiae deletion strains, locus YLR342W, strain FKS1 (second series), active compounds read low)?
A: Its normalized growth is 0.198 (active).

Q: What about the normalized growth (S. cerevisiae deletion strains, locus YLR342W, strain FKS1, active compounds read low) of the same molecule?
A: Its normalized growth is 1.04.

Q: And the normalized growth (S. cerevisiae deletion strains, locus YLR357W, strain rsc2, active compounds read low)?
A: Its normalized growth is 1.01.

Q: And the normalized growth (S. cerevisiae deletion strains, locus YLR370C, strain arc18, active compounds read low)?
A: Its normalized growth is 1.01.

Q: And the normalized growth (S. cerevisiae deletion strains, locus YLR371W, strain rom2, active compounds read low)?
A: The normalized growth was 0.602 (active).

Q: And the normalized growth (S. cerevisiae deletion strains, locus YLR384C, strain iki3, active compounds read low)?
A: Its normalized growth is 0.998.

Q: What about the normalized growth (S. cerevisiae deletion strains, locus YLR418C, strain cdc73, active compounds read low) of the same molecule?
A: Its normalized growth is 0.341 (active).

Q: What about the normalized growth (S. cerevisiae deletion strains, locus YML016C, strain PPZ1, active compounds read low) of the same molecule?
A: Its normalized growth is 0.083 (active).

Q: And the normalized growth (S. cerevisiae deletion strains, locus YML032C, strain rad52, active compounds read low)?
A: The normalized growth was 0.857 (active).

Q: And the normalized growth (S. cerevisiae deletion strains, locus YML120C, strain ndi1, active compounds read low)?
A: Its normalized growth is 1.01.

Q: And the normalized growth (S. cerevisiae deletion strains, locus YML124C, strain tub3, active compounds read low)?
A: The normalized growth was 0.824 (active).

Q: And the normalized growth (S. cerevisiae deletion strains, locus YMR078C, strain ctf18, active compounds read low)?
A: Its normalized growth is 0.938.

Q: What about the normalized growth (S. cerevisiae deletion strains, locus YMR125W, strain sto1, active compounds read low) of the same molecule?
A: Its normalized growth is 0.985.

Q: And the normalized growth (S. cerevisiae deletion strains, locus YMR129W, active compounds read low)?
A: Its normalized growth is 1.01.

Q: And the normalized growth (S. cerevisiae deletion strains, locus YMR205C, strain PFK2, active compounds read low)?
A: The normalized growth was 1.02.

Q: And the normalized growth (S. cerevisiae deletion strains, locus YMR223W, strain ubp8, active compounds read low)?
A: The normalized growth was 0.666 (active).

Q: What about the normalized growth (S. cerevisiae deletion strains, locus YMR231W, strain pep5, active compounds read low) of the same molecule?
A: The normalized growth was 0.981.

Q: And the normalized growth (S. cerevisiae deletion strains, locus YMR307W, strain GAS1, active compounds read low)?
A: Its normalized growth is 0.448 (active).

Q: And the normalized growth (S. cerevisiae deletion strains, locus YNL067W, strain RPL9B, active compounds read low)?
A: Its normalized growth is 0.366 (active).

Q: And the normalized growth (S. cerevisiae deletion strains, locus YNL071W, strain lat1, active compounds read low)?
A: The normalized growth was 1.02.

Q: And the normalized growth (S. cerevisiae deletion strains, locus YNL183C, strain NPR1, active compounds read low)?
A: Its normalized growth is 0.943.

Q: And the normalized growth (S. cerevisiae deletion strains, locus YNL209W, strain ssb2, active compounds read low)?
A: The normalized growth was 0.991.

Q: And the normalized growth (S. cerevisiae deletion strains, locus YNL233W, strain BNI4, active compounds read low)?
A: The normalized growth was 0.455 (active).

Q: And the normalized growth (S. cerevisiae deletion strains, locus YNL248C, strain rpa49, active compounds read low)?
A: The normalized growth was 1.03.

Q: And the normalized growth (S. cerevisiae deletion strains, locus YNL250W, strain rad50, active compounds read low)?
A: The normalized growth was 0.953.

Q: And the normalized growth (S. cerevisiae deletion strains, locus YNL271C, strain bni1, active compounds read low)?
A: Its normalized growth is 0.941.

Q: And the normalized growth (S. cerevisiae deletion strains, locus YNL298W, strain CLA4, active compounds read low)?
A: The normalized growth was 0.948.

Q: And the normalized growth (S. cerevisiae deletion strains, locus YNL307C, strain MCK1, active compounds read low)?
A: Its normalized growth is 0.915.

Q: And the normalized growth (S. cerevisiae deletion strains, locus YNL322C, strain KRE1 (second series), active compounds read low)?
A: The normalized growth was 1.01.

Q: What about the normalized growth (S. cerevisiae deletion strains, locus YNR049C, strain mso1, active compounds read low) of the same molecule?
A: Its normalized growth is 1.03.

Q: What about the normalized growth (S. cerevisiae deletion strains, locus YNR052C, strain pop2, active compounds read low) of the same molecule?
A: Its normalized growth is 0.436 (active).

Q: What about the normalized growth (S. cerevisiae deletion strains, locus YOL012C, strain htz1) of the same molecule?
A: Its normalized growth is 0.207.

Q: And the normalized growth (S. cerevisiae deletion strains, locus YOL147C, strain pex11, active compounds read low)?
A: The normalized growth was 0.779 (active).

Q: And the normalized growth (S. cerevisiae deletion strains, locus YOR001W, strain rrp6, active compounds read low)?
A: The normalized growth was 1.02.

Q: And the normalized growth (S. cerevisiae deletion strains, locus YOR061W, strain CKA2, active compounds read low)?
A: The normalized growth was 0.218 (active).

Q: What about the normalized growth (S. cerevisiae deletion strains, locus YOR069W, strain VPS5, active compounds read low) of the same molecule?
A: Its normalized growth is 0.182 (active).

Q: What about the normalized growth (S. cerevisiae deletion strains, locus YOR070C, strain gyp1, active compounds read low) of the same molecule?
A: The normalized growth was 1.

Q: And the normalized growth (S. cerevisiae deletion strains, locus YOR080W, strain dia2, active compounds read low)?
A: The normalized growth was 1.02.

Q: What about the normalized growth (S. cerevisiae deletion strains, locus YOR083W, strain WHI5, active compounds read low) of the same molecule?
A: Its normalized growth is 0.999.

Q: And the normalized growth (S. cerevisiae deletion strains, locus YOR106W, strain vam3, active compounds read low)?
A: Its normalized growth is 0.989.

Q: And the normalized growth (S. cerevisiae deletion strains, locus YOR136W, strain idh2, active compounds read low)?
A: Its normalized growth is 0.795 (active).

Q: What about the normalized growth (S. cerevisiae deletion strains, locus YOR144C, strain elg1, active compounds read low) of the same molecule?
A: The normalized growth was 0.814 (active).

Q: What about the normalized growth (S. cerevisiae deletion strains, locus YOR184W, strain ser1, active compounds read low) of the same molecule?
A: The normalized growth was 0.445 (active).

Q: What about the normalized growth (S. cerevisiae deletion strains, locus YOR231W, strain MKK1, active compounds read low) of the same molecule?
A: Its normalized growth is 1.02.

Q: And the normalized growth (S. cerevisiae deletion strains, locus YOR265W, strain rbl2, active compounds read low)?
A: The normalized growth was 1.02.

Q: What about the normalized growth (S. cerevisiae deletion strains, locus YOR270C, strain vph1, active compounds read low) of the same molecule?
A: Its normalized growth is 1.06.

Q: What about the normalized growth (S. cerevisiae deletion strains, locus YOR290C, strain snf2, active compounds read low) of the same molecule?
A: The normalized growth was 0.988.

Q: What about the normalized growth (S. cerevisiae deletion strains, locus YOR316C, strain cot1, active compounds read low) of the same molecule?
A: Its normalized growth is 0.947.

Q: And the normalized growth (S. cerevisiae deletion strains, locus YPL051W, strain arl3, active compounds read low)?
A: The normalized growth was 1.

Q: What about the normalized growth (S. cerevisiae deletion strains, locus YPL055C, strain LGE1, active compounds read low) of the same molecule?
A: The normalized growth was 0.139 (active).

Q: What about the normalized growth (S. cerevisiae deletion strains, locus YPL078C, strain atp4, active compounds read low) of the same molecule?
A: Its normalized growth is 0.983.

Q: And the normalized growth (S. cerevisiae deletion strains, locus YPL106C, strain sse1, active compounds read low)?
A: The normalized growth was 1.01.

Q: What about the normalized growth (S. cerevisiae deletion strains, locus YPL240C, strain hsp82, active compounds read low) of the same molecule?
A: Its normalized growth is 1.01.

Q: And the normalized growth (S. cerevisiae deletion strains, locus YPL256C, strain CLN2, active compounds read low)?
A: Its normalized growth is 1.07.

Q: And the normalized growth (S. cerevisiae deletion strains, locus YPR119W, strain clb2, active compounds read low)?
A: The normalized growth was 0.972.

Q: What about the normalized growth (S. cerevisiae deletion strains, locus YPR141C, strain kar3, active compounds read low) of the same molecule?
A: Its normalized growth is 0.974.

Q: And the normalized growth (S. cerevisiae deletion strains, locus YPR163C, strain tif3, active compounds read low)?
A: The normalized growth was 0.87 (active).

Q: What about the normalized growth (S. cerevisiae deletion strains, locus YPR167C, strain met16, active compounds read low) of the same molecule?
A: The normalized growth was 0.847 (active).

Q: And the normalized growth (S. cerevisiae deletion strains, strain wtn01, active compounds read low)?
A: The normalized growth was 0.433 (active).

Q: And the normalized growth (S. cerevisiae strains, strain wild type, active compounds read low)?
A: Its normalized growth is 0.0757 (active).
